Sampled rows, rich in hits. Any-hit rate of the full collection: about 19%.
HT1080-NT tox – kills 2HG-producing HT-1080-NT fibrosarcoma cells. HT-1080-NT fibrosarcoma viability, CellTiter-Glo ATP luminescence, 48 h. Potency, µM (highest dose often 46.1 µM), inactives show at the top dose activity, negative = less viability, most hits filed as cytotoxic. 1.6% of 360,000 active;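 also: NT is the 2HG producing partner of a matched IDH1 knockdown line; potency is read from the fitted curve at half-maximal effect; 0% = DMSO-treated cells and -100% = media-only wells without cells; nearly all actives have a fitted effect of over 55% in size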
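Compounds were tested in concentration-response format on HT-1080-NT cells for 48 hours at 37 degrees C. Cell viability came from CellTiter-Glo luminescence; curves were classified by r2, response magnitude and activity.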
DT40 TDP1 CPT – growth inhibition of DT40 Tdp1-/-;hTDP1 cells with camptothecin (screen for TDP1 inhibitors) | 12% of 420,000 active | Potency, µM (highest dose often 46.2 µM), for the others: top-dose activity change, negative = growth inhibition, most hits filed as inhibitors | chicken DT40 Tdp1-/-;hTDP1 cells + 20 nM CPT, ATP luminescence, 48 h; also: potency is read from the fitted curve at half-maximal effect; nearly all actives have a fitted effect of over 55% in size
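Chicken DT40 Tdp1-/- cells stably complemented with human TDP1 were seeded at 400 cells/well in medium containing 20 nM camptothecin, exposed to pin-transferred compounds, and grown at 37 °C for at least 48 hr. Viability was read as ATP luminescence.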
HT1080 IDH1KD tx – kills HT-1080 cells with IDH1 knockdown; HT-1080 IDH1 knockdown viability, ATP luminescence, 48 h; Potency, µM (highest dose often 46.1 µM), for inactives: at the top dose activity, negative = toxicity, usual class: cytotoxic; 2% of 360,000 active; AID 686971;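 also: potency is read from the fitted curve at half-maximal effect; 0% = DMSO wells and -100% = cell-free medium wells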
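After a 2 h attachment period, IDH1KD HT-1080 cells took pin-transferred compound for 48 h at 37 °C; ATP-based luminescence after 10 min room-temperature reagent incubation reported viability.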
DT40 TDP1 no CPT – qHTS for Inhibitors of human tyrosyl-DNA phosphodiesterase 1 (TDP1): qHTS in cells in absence of CPT; DT40 Tdp1-/- hTDP1 cells, no CPT, ATP luminescence, 48 h; Potency, µM (top dose mostly 46.2 µM), for the others: at the highest dose activity change, negative = growth inhibition, most hits filed as inhibitors; 15% of 420,000 active; AID 686978, 2013; also: potency is read from the fitted curve at half-maximal effect; nearly all actives have a fitted effect of over 55% in size
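Camptothecin absent (DMSO only). Human TDP1-complemented DT40 knockout cells, 400 cells/well, 37 °C for minimum 48 hr; ATP measured via CellTiter-Glo, 30 min dark incubation, luminescence.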
IL-1B inflam inh – inflammasome signaling inhibition, IL-1 beta readout | THP-1 LPS/ATP IL-1B secretion, AlphaLISA, 16 h; active compounds read low | activity change, % at 57.5 µM | 4.7% of 360,000 active; in the data active = activity change below about -50%; inconclusive = mostly about -30% to -49%
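Secreted IL-1B measured by AlphaLISA bead assay after 16 h compound exposure of THP-1 cells; compounds (final up to 57.5 uM) added 1 h before LPS (250 ng/mL) and ATP (1.25 mM) stimulation; lower signal means less secretion.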
* = called active by the depositor; i = inactive; ? = inconclusive; / = no result given; [ ] = dose if it differs, or a comment. Unless noted, calls follow the shape of the dose curve; as a rule, active = well fitted curve in the direction sought with a large enough effect; inconclusive = small, poorly fitted or top-dose-only effect, or another doubt; inactive = no such curve, though single readings can be large; an effect the other way counts as inactive or inconclusive. Unless noted, % is scaled to controls: 0 for no effect and ±100 for the full control effect.

SMILES | HT1080-NT tox | DT40 TDP1 CPT | HT1080 IDH1KD tx | DT40 TDP1 no CPT | IL-1B inflam inh
Cc1sc2nc(CSc3cccc(C(F)(F)F)c3)[nH]c(=O)c2c1C | 1% | -14% | -2% | ? | -1
Nn1c(SCC(=O)Nc2nccs2)nnc1C1CC1 | 6% | -15% | 6% | 9% | 13
CCOC(=O)c1c(C)[nH]c(C)c1C(=O)COC(=O)CCOc1ccccc1OC | 5% | 12% | 0% | 6% | 0
COCCNC(=O)C1Cc2c(ccc3ccccc23)O1 (centres undefined) | 16% | 2% | 13% | -7% | 20
Cn1c(/C(C#N)=C/c2ccc(C(F)(F)F)cc2)nc2ccccc21 | / | 21µM* | / | 13µM* | /
COc1ccc(OC)c(CNS(=O)(=O)c2c(C)nc3scc(C)n3c2=O)c1 | -1% | -2% | 1% | -3% | 22
Cc1ccc(C(C(=O)NC2CCCCC2)N(Cc2ccco2)C(=O)Cc2c[nH]c3ccccc23)o1 (centres undefined) | -16% | ? | -19% | ? | -77*
Cc1ccccc1-n1c(C)n[nH]c1=S | 13µM* | -18% | ? | -2% | -8
Cc1ccc(N2C(=O)CC(Sc3ncccn3)C2=O)cc1C (centres undefined) | -3% | ? | 12% | ? | -7
COc1ccc(CCNC(=O)CN2C(=O)NC(Cc3c[nH]c4ccccc34)C2=O)cc1 (centres undefined) | 0% | -27% | 0% | -15% | -5
COc1ccc(S(=O)(=O)N2CCOCC2)cc1N(C)S(=O)(=O)c1ccc(C)cc1 | -10% | ? | -3% | ? | i
COc1ccc(CNC(=O)COC(=O)c2c(NC(C)=O)sc(C)c2C)cc1OC | -14% | ? | -19% | 23µM* | ?
O=C(c1cc(COc2cccc3cccnc23)on1)N1CCC[C@H]1CO | 10% | -3% | 8% | 0% | -64*
CCCC(CCC)C(=O)Nc1cccc(-c2nc3cccnc3s2)c1C | / | -8% | / | -14% | /
CCOc1ccccc1C(=O)NCC(=O)OCc1csc(CC(=O)Nc2ccc(C)cc2)n1 | -4% | ? | -13% | -7% | -2
COc1ccc(-c2cc(C(=O)NCCN3CCOCC3)no2)cc1OC | 14% | 7% | -5% | -4% | -11
O=C(O)c1ccc2c(c1)N(Cc1ccccc1)C(=O)c1ccccc1S2=O (centres undefined) | 6% | ? | -3% | -17% | 11
O=C(CNc1ccccc1)NN=C1CCCC1 | -1% | 2% | -18% | 3% | 18
COc1ccc2oc(=O)c(-c3nnc(N)s3)cc2c1 | 4% | 1% | -11% | -27% | -84*
O=C(NCc1cccnc1)c1cc(C2CCCCN2S(=O)(=O)c2cccc3cccnc23)on1 (centres undefined) | 8% | 12µM* | 11% | ? | 20
COc1ccccc1OCCn1cc(/C=N/NC(N)=S)c2ccccc21 | -7% | ? | -14% | 29µM* | -2
COc1ccc(S(=O)(=O)CCC(=O)N2CCN(c3ccccc3F)CC2)cc1 | 2% | -7% | 0% | ? | -7
COc1ccc(C(=O)Nc2ccccc2)cc1S(=O)(=O)Nc1cc(C)on1 | -1% | -17% | 15% | -4% | -5
COC(=O)C(=Cc1ccc(OCc2ccc([N+](=O)[O-])cc2)c(OC)c1)C(=O)OC | ? | 9.2µM* | ? | 13µM* | -92*
FC(F)(F)Oc1ccccc1C(c1nnnn1C1CCCC1)N1CCN(C/C=C/c2ccccc2)CC1 (centres undefined) | ? | ? | ? | 16µM* | -26
SMILES | HT1080-NT tox | DT40 TDP1 CPT | HT1080 IDH1KD tx | DT40 TDP1 no CPT | IL-1B inflam inh
COc1ccc(OC)c(NC(=O)C2(C)CCN2C(=O)CC2CC2)c1 (centres undefined) | 30% | -10% | 1% | ? | 21
O=C1CSC(=S)N1N=Cc1ccc(Cl)cc1Cl | -4% | ? | 0% | 21µM* | 10
O=C(/C=C/c1ccccc1[N+](=O)[O-])c1ccc(F)cc1 | ? | 13µM* | -25% | 18µM* | ?
COc1ccc(CC(N)c2csc(NC(=O)c3cc(C(C)(C)C)nn3Cc3ccccc3)n2)cc1 (centres undefined) | 21µM* | 5.8µM* | 21µM* | 4.6µM* | -78*
COc1ccc(C(=O)N/N=C2\CCc3ccccc32)cc1OC | 2% | -27% | -6% | 0% | -6
COc1cc(CNCCO)cc(Br)c1OCc1ccccc1Cl | -2% | 23µM* | -29% | ? | -15
Cc1ccc(Cl)cc1Nc1nn2c(=O)c3ccc(C(=O)NC4CCC(C)CC4)cc3nc2s1 (centres undefined) | / | -27% | / | ? | /
Clc1ccc(OCc2nc3ccccc3[nH]2)cc1 | -2% | 4% | -22% | ? | -51*
CCOC(=O)CC1(C)Oc2ccccc2N1S(=O)(=O)c1ccc(C)cc1 (centres undefined) | -10% | 21µM* | -26% | ? | 0
COc1ccc(CN2CCn3ncc(C(=O)Nc4cc(C)cc(C)c4)c3C2=O)cc1 | ? | 5.8µM* | ? | ? | -4
COc1ccc(-c2nc3ccccc3o2)cc1NC(=O)COc1ccc(C(C)(C)C)cc1 | / | ? | / | 16µM* | /
COc1ccc(-c2sc3ccc(N4CCOCC4)cc3c2C#CCCO)cc1 | 23µM* | 6.5µM* | 23µM* | 4.6µM* | 44
Cn1cnnc1Sc1ccc(CN2CCOc3ccc(C4=CCCCC4)cc3C2)o1 | / | -1%[9.04 µM] | / | ? | /
Nc1c(C(=O)Nc2ccc(S(=O)(=O)N3CCCC3)cc2)sc2nc3cc4c(cc3cc12)CCC4 | ? | 6.5µM* | ? | 6.5µM* | 16
CCN(CC)C(=O)c1[nH]cnc1C(=O)NCC(=O)OC(C)(C)C | 1% | 0% | 1% | -10% | 7
O=c1cc(NCCO)c2ccccc2o1 | 0% | 2% | 14% | 0% | 0
Cc1ccc(C2CC(C(F)F)n3ncc(C(=O)Nc4c(C)nn(Cc5c(F)cccc5Cl)c4C)c3N2)cc1 (centres undefined) | -23% | ? | -19% | 18µM* | -22
CCC(C)(C)C1CCC2(CC1)NC(=O)N(CC(=O)N(C)CC(=O)Nc1ccccc1C(F)(F)F)C2=O (centres undefined) | -14% | 23µM* | ? | ? | i
O=C(c1ccc(-c2ccccc2)cc1)N1CCC2CC1c1cc(-c3ccc4c(c3)OCO4)ccc12 (centres undefined) | 6% | ? | 4% | ? | -26

Screening data: PubChem, National Center for Advancing Translational Sciences (NCATS)
